In PubChem BioAssay (NCATS):
Inconclusive results are not listed. Active and inactive are the calls of the source. The call rests on the fitted dose curve; in most records, active means well fitted curve in the direction sought with a large enough effect; inconclusive means small, poorly fitted or top-dose-only effect, or another doubt; inactive means no such curve, though single readings can be large; an effect the other way counts as inactive or inconclusive. Where a SMILES comes first, the peptide text is derived from it. Bridges are numbered along the chain shown (N, C = ends). [ ]: non-standard residue; d: D form. hArg = N=C(N)NCCCC[C@H](N)C(=O)O; Mpa = O=C(O)CCS

Key:
[1] = target: Protein phosphatase 1D (Homo sapiens) (UniProt O15297); assay: RapidFire Mass Spectrometry qHTS Assay for Modulators of WT P53-Induced Phosphatase 1 (WIP1) (AID 1347424);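 further: amount of dephosphorylated VEPPL-S-QETFS peptide product formed by WIP1; series mostly up to about 63 µM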
Protein phosphatase 1D (Homo sapiens), sequence (O15297 whole entry, looked up): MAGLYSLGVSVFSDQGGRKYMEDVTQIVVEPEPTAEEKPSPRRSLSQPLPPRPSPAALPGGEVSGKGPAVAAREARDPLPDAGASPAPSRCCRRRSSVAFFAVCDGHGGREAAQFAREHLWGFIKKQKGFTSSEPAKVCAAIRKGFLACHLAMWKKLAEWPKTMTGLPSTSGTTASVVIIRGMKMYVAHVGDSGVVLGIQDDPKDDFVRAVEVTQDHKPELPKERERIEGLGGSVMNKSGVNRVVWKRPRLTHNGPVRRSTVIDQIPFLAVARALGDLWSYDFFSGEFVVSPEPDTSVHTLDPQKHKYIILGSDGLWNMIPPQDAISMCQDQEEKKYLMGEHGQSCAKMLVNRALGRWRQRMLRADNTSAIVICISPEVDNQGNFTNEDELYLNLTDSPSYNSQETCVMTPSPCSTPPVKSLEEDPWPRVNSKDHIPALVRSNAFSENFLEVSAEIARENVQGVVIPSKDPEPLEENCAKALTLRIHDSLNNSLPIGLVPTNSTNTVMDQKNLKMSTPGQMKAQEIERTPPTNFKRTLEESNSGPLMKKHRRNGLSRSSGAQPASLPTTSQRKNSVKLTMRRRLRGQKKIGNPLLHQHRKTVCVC
Outline: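 Mass-spectrometric measurement of dephosphorylated peptide after a 5 min room-temperature reaction of 10 nM WIP1 with 2 uM phosphopeptide, following 1 h compound preincubation in 30 mM MgCl2 buffer.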

[2] = target: Protein phosphatase 1D (Homo sapiens) (UniProt O15297); assay: Rhodamine-PBP qHTS Assay for Modulators of WT P53-Induced Phosphatase 1 (WIP1) (AID 1347425)
Outline: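 The read-out is the change in Rhodamine-PBP fluorescence (f1 - f0, ex 525/em 598 nm) as Pi is released, read each minute for 11 min. Final reaction: 5 nM WIP1, 10 uM phosphopeptide VEPPL-pS-QETFS, 10 uM Rh-PBP, 50 mM Tris-HCl pH 7.5, 30 mM MgCl2. Compound was preincubated with enzyme for 1 hour at room temperature.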

[3] = Primary qHTS for inhibitors of La Crosse Virus (LACV) - induced cell death in SH-SY5Y cells (AID 1508616);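 further: top concentration of the series differs between compounds; higher means more rescue of cells from virus-induced death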
Outline: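 Rescue of virus-induced death was read as ATPLite luminescence after 6 days at 37C, scaled between DMSO wells with LACV and without virus. Cells were SH-SY5Y, 6000/well, infected at 0.01 MOI after compound addition.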

[4] = target: Calcium and integrin-binding protein 1 (Homo sapiens) (UniProt Q99828); assay: Primary qHTS for Identification of Calcium Integrin Binding Protein 1 (CIB1) Competitor (AID 1508620);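 further: GST tagged CIB1 binding a fluorescein labelled alphaIIb integrin peptide tracer; top concentration of the series differs between compounds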
Calcium and integrin-binding protein 1 (Homo sapiens), sequence (Q99828 whole entry, looked up): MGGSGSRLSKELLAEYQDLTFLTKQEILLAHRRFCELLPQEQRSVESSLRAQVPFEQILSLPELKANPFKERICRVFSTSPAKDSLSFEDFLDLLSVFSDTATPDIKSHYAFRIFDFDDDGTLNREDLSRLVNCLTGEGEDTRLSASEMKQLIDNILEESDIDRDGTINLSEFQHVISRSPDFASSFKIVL
Outline: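 Fluorescence polarization competition: CIB1-GST (1 uM final) preincubated with compound 15 min at room temperature, then FITC-labeled alphaIIb peptide (100 nM final) added for another 15 min. Polarization read at Ex 480/Em 540.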

Measured: outcome

NC(=O)CC[C@@H](N)C(=O)O
inactive: all assays above

CC(=O)NCc1c(I)c(NC(C)=O)c(I)c(C(=O)O)c1I
inactive: all assays above

Cn1c([N+](=O)[O-])cnc1COC(N)=O
inactive: all assays above

CCc1cccc(CC)c1NC(=O)CN(CC(=O)O)CC(=O)O
inactive: all assays above

Cc1c(Cn2ccnc2)c2ccccc2n1CCC(=O)O
inactive: [1] | [2] | [4]

C1CCN2C[C@@H]3C[C@@H](CN4CCCC[C@@H]34)[C@H]2C1
inactive: all assays above

CC(=O)Oc1cccc(C)c1
inactive: all assays above

CC(C(=O)O)c1ccc2c(c1)Cc1cccnc1O2 (stereo not drawn)
inactive: all assays above

NC(=O)[C@@H]1CSSCCC(=O)N[C@@H](CCCCN=C(N)N)C(=O)NCC(=O)N[C@@H](CC(=O)O)C(=O)N[C@@H](Cc2c[nH]c3ccccc23)C(=O)N2CCC[C@H]2C(=O)N1 ([Mpa][hArg]GDWPC-NH2; disulfide 1-7)
inactive: all assays above

OC[C@@H](O)[C@@H](O)[C@H](O)[C@H](O)CO
inactive: [1] | [2] | [4]

CCOC(=O)c1cccnc1
inactive: all assays above

CCCCC1(COC(=O)CCC(=O)O)C(=O)N(c2ccccc2)N(c2ccccc2)C1=O
inactive: all assays above

CC(C)=CCC[C@@](C)(O)[C@H]1CC=C(C)CC1
inactive: all assays above

CCCCCCCC(=O)OCC(O)CO (stereo not drawn)
inactive: all assays above

CC(=O)N[C@@H](CC(C)C)C(=O)O
inactive: all assays above

O[C@@H]1CO[C@H]2[C@@H]1OC[C@@H]2O
inactive: all assays above

O=C(CN1CCNCC1)NC1CCCCC1
inactive: all assays above

C/C=C1\[C@H]2C=C(C)C[C@]1(N)c1ccc(=O)[nH]c1C2
inactive: all assays above

COc1nccnc1NS(=O)(=O)c1ccc(N)cc1
inactive: all assays above

CC[C@]12CCCN3CCc4c(n(c5ccccc45)[C@@](O)(C(=O)OC)C1)[C@@H]32
inactive: all assays above

COC(=O)c1ccc(O)cc1
inactive: [1] | [2] | [3]

CCCCOC(=O)c1ccc(N)cc1
inactive: all assays above

COCC(=O)Nc1c(I)c(C(=O)NCC(O)CO)c(I)c(C(=O)N(C)CC(O)CO)c1I (stereo not drawn)
inactive: all assays above

COc1ccc(C(=O)NCc2ccc(OCCN(C)C)cc2)cc1OC
inactive: all assays above
